Bioassay records as filed in PubChem BioAssay.
PI5P4K alpha inh – inhibitors of human PI5P4K alpha; 1.2% of 330,000 active; max response, %; PI5P4Kalpha enzyme, ADP-Glo luminescence, 60 min; active compounds read low; active = max response of -50% or lower; inconclusive = between -30% and -50%; inactive = -30% or higher; note: value at the top dose of about 77 µM; % is set by controls: 0 for no effect and ±100 for the full control effect
Target sequence (P48426 whole entry, looked up): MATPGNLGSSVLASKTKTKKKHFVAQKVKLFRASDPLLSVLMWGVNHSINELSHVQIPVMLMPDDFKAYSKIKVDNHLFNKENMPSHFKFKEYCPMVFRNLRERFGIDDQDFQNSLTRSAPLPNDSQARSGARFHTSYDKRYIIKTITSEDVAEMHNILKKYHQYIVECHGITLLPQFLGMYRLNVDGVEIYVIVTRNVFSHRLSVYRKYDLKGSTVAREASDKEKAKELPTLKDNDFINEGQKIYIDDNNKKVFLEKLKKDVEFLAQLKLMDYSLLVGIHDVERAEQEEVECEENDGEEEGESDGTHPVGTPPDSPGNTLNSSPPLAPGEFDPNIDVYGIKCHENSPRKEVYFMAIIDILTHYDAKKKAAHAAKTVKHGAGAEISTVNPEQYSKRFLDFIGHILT
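ADP-Glo luminescence end-point after a 60 min room-temperature kinase reaction. PI5P4Kalpha and substrate in HEPES pH 7.4 buffer with EGTA, 0.1% CHAPS and 5% DMSO; ATP at 5 microM final.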
G9a inh – blocks human histone lysine methyltransferase G9a; Q96KQ7; G9a H3K9 monomethylation, AlphaScreen, 2 h; Potency, µM (highest dose often 102 µM), for inactives: at the highest dose activity, negative = inhibition, most hits filed as inhibitors; 8.8% of 350,000 active; AID 504332; note: potency is the fitted concentration of half-maximal effect; % is set by controls: 0 for no effect and ±100 for the full control effect; nearly all actives have a fitted effect of over 75% in size
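G9a (20 nM) preincubated 15 min RT with compounds, then 500 nM biotinylated H3K9 peptide and 20 uM SAM added; 2 h RT reaction. Monomethyl-H3K9 product detected by AlphaScreen with anti-H3K9me1 antibody, streptavidin donor and anti-rabbit IgG acceptor beads.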
JMJD2A Tudor – inhibitors of human JMJD2A Tudor domain. AlphaScreen JMJD2A-Tudor / H3K4me3 peptide binding. O75164. AID 504339. Potency, µM (doses to about 114 µM), for the others: at the highest dose activity change, negative = inhibition, usual class: inhibitors. 4.4% of 390,000 active; note: potency is the fitted concentration of half-maximal effect; % is set by controls: 0 for no effect and ±100 for the full control effect; nearly all actives have a fitted effect of over 50% in size
HP1b chromo inh – blocks HP1-beta chromodomain binding to methylated histone tails | P83916 | 0.56% of 390,000 active | Potency, µM (doses to about 114 µM), inactives show at the highest dose activity change, negative = inhibition, usual class: inhibitors | AlphaScreen HP1-beta / biotin-H3K9me3 peptide binding; note: potency is the fitted concentration of half-maximal effect; nearly all actives have a fitted effect of over 70% in size
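Compound inhibition of the preformed complex between 50 nM HP1-beta and 50 nM biotinylated H3K9me3 peptide was read by AlphaScreen. Buffer was PBS pH 7.4 with 0.01% Tween-20. Incubations ran 30 min at room temperature, with 10 ug/mL donor/acceptor beads.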
PLK1 PBD inh – blocks phosphopeptide binding to human PLK1 polo-box domain | 2.8% of 360,000 active | P53350 | AID 720504 | Potency, µM, for inactives: max response, negative = inhibition, hits mostly inhibitors | Plk1 PBD binding of FITC phosphopeptide, fluorescence polarization; note: potency is the fitted concentration of half-maximal effect; series mostly up to about 57 µM; % is set by controls: 0 for no effect and ±100 for the full control effect; nearly all actives have a fitted effect of over 65% in size
BAZ2B block – inhibitors of human BAZ2B bromodomain; AlphaScreen BAZ2B-H3K14Ac peptide displacement; Potency, µM (doses to about 114 µM), for the others: at the highest dose activity change, negative = inhibition, most hits filed as inhibitors; 4.4% of 360,000 active; note: potency is the fitted concentration of half-maximal effect; % is set by controls: 0 for no effect and ±100 for the full control effect; nearly all actives have a fitted effect of over 60% in size
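Complex of BAZ2B and biotin-H3K14Ac (50 nM apiece) forms over 30 min at RT, then faces library compounds up to 110 uM for another 30 min; AlphaScreen beads added, 20 min dark incubation, luminescence read.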
TbPYK confirm – Trypanosoma brucei pyruvate kinase inhibition, cherry-pick confirmation; shares compounds with PLK1 PBD inh; recombinant TbPYK, Kinase-Glo ATP luminescence; Potency, µM (top dose mostly 76.9 µM), for inactives: at the top dose activity change, negative = inhibition, most hits filed as inhibitors; 67% of 890 active; AID 720569; note: potency is the fitted concentration of half-maximal effect; % is set by controls: 0 for no effect and ±100 for the full control effect; nearly all actives have a fitted effect of over 70% in size
TbPYK orthogonal – TbPYK inhibition, orthogonal confirmation | shares compounds with PLK1 PBD inh | recombinant TbPYK, ADP-Glo luminescence, 60 min | Potency, µM (top dose mostly 76.9 µM), for inactives: top-dose activity change, negative = inhibition, usual class: inhibitors | 62% of 890 active; note: potency is the fitted concentration of half-maximal effect; % is set by controls: 0 for no effect and ±100 for the full control effect; nearly all actives have a fitted effect of over 75% in size
Numbers without * were called inactive; ? = inconclusive; / = not tested or not shown; [ ] = dose if it differs, or a comment. A selection: hits, their analogues and other compounds. The true share with any hit is near 12%. Unless noted, calls come from the whole dose curve; as a rule, active = well fitted curve in the direction sought with a large enough effect; inconclusive = small, poorly fitted or top-dose-only effect, or another doubt; inactive = no such curve, though single readings can be large; an effect the other way counts as inactive or inconclusive.

SMILES	PI5P4K alpha inh	G9a inh	JMJD2A Tudor	HP1b chromo inh	PLK1 PBD inh	BAZ2B block	TbPYK confirm	TbPYK orthogonal
Oc1nc(Nc2ccc(F)cc2)sc1/C=C1\C=Nc2ccccc21	?	10%[59 µM]	-20%	20%	-13%	-15%	/	/
CCCCn1nnnc1C1(C)CCC(=O)N1CCCn1ccnc1 (stereo not drawn)	-9	/	/	/	6µM*	/	14µM*	35µM*
C[C@@H]1CCCCO[C@H](CN(C)Cc2ccc(Cl)c(Cl)c2)[C@@H](C)CN([C@H](C)CO)C(=O)c2cc(N(C)C)ccc2O1	-4	/	/	/	-2%	/	6.3µM*	6.3µM*
CC(C(=O)Nc1ccccc1)C(=O)Nc1ccccc1	-4	-5%[0.501 µM]	-17%	34%	-4%	13%	/	/
O=C(NCCc1ccccc1)C1CC(=O)N(C2CCCC2)C1 (stereo not drawn)	3	1%	-7%	16%[57 µM]	2%	1%[57.1 µM]	/	/
N#C/C(=C\c1ccc(-c2ccc(F)cc2)o1)C(=O)Nc1nc(-c2cccs2)cs1	?	-5%[59 µM]	-16%	30%	-10%	62%	/	/
Nc1c(C(=O)Nc2ccc(Cl)cc2)sc2nc(N3CCOCC3)c3c(c12)CCCC3	-8	22µM*	-19%	13%	?	-13%	?	?
CCCc1cc(=O)oc2cc(C)cc(OC(=O)c3ccco3)c12	/	6%[12.7 µM]	-2%	17%	-8%	-1%	6%	-11%
COc1ccc(C2NC(=O)c3sc(=S)n(-c4ccccc4)c3N2)cc1 (stereo not drawn)	-14	-43%[12.7 µM]	-13%	25%	?	-12%	7.1µM*	13µM*
NC(=O)CSc1nnc(-c2cccc(S(=O)(=O)N3CCOCC3)c2)n1C1CCCCCC1	?	8%	?	-9%	3µM*	-4%	-13%	-19%
O=C(Nc1ccccc1)Nc1ccc2snnc2c1	-1	9%[59 µM]	-13%[11.4 µM]	0%	-20%	1%	/	/
COc1cccc(C#Cc2ccc3c(c2)O[C@H](CN(C)C)[C@@H](C)CN([C@@H](C)CO)S3(=O)=O)c1	4	/	/	/	4%	/	/	/
CC/C(=C/c1sc2ccc(C)cc2[n+]1CCO)SC	-2	/	?	61%	0%	?	/	/
CC(C)C(C)NC(=O)COn1nnc2ccc(S(=O)(=O)N3CCOCC3)cc21 (stereo not drawn)	-1	28%[12.7 µM]	11%	39%	2%	-1%	/	/
Cc1ccc2oc(C(=O)N(C)Cc3ccc(C)o3)c(C)c2c1	-6	8.9µM*	?	-14%	?	-16%[57.1 µM]	16µM*	28µM*
Cc1sc2c3ccsc3ccc2[n+]1C	-29	?	25µM*	-20%	11µM*	100µM*	20µM*	5µM*
N#C/C(=C\c1cc2c(cc1Br)OCO2)c1ccc(C(=O)O)cc1	?	-3%[59 µM]	-8%	26%	-12%	-36%	/	/
COCCNC(=O)c1ccc(Cn2c(=S)[nH]c3cc4c(cc3c2=O)OCO4)cc1	5	?	28µM*	38%	-1%	-29%	1.4µM*	2µM*
COc1ccc(-c2ccc(C(=S)N3CCN(C(C)=O)CC3)o2)cc1	/	6.3µM*	?	?	24µM*	?	22µM*	32µM*
CCCCCCCCN1C(=O)[C@H](CC(=O)N2CCSCC2)C[C@@]2(C(=O)OC)CC(C)(C)CC=C12	-3	/	/	/	-1%	/	/	/
O=C(COC(=O)c1nc(Cl)ccc1Cl)NC1CCCCC1	-5	?	-19%	20%	6%	7%	/	/
CCOC(=O)CC(=O)CSc1ccc2nnc(-c3ccccc3)n2n1	/	3%[59 µM]	-1%	22%	-2%	6%	/	/
